# Active and inactive are the calls of the source.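 Rule for the calls, unless noted: active = inhibition of the reporter signal at or above 50%; inactive = inhibition below 50%.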
# Key:
# [1] = inhibitors of TNFa-induced NFkB p65 translocation, primary screen, imaging, HUVEC, MLSMR starter and 10KST1 sets (AID 438;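 active = inhibition above 20% together with a positive visual image hit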;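 note: compound added about 3h40 before a 20 min TNFalpha stimulation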;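 for inhibition: signal is the nuclear over cytoplasmic p65 intensity ratio per well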); conditions: HUVEC TNFa-induced p65 nuclear translocation; cell count: measured here: nuclei count (cytotoxicity indicator), at 2.08 µM; inhibition: at 2 µM, stronger effect = higher value, 0% TNFa-plus-vehicle, 100% no-TNFa wells
# [2] = reduction of polyQ htt aggregates in cells – imaging, exon1htt(103Q)mCFP cells, high-content imaging, primary screen (AID 483;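 active = visual image review flags a hit and inhibition of aggregation exceeds 20%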;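 note: compound exposure lasted 3 days before fixation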;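 for nuclei count: percent of the per-plate median nuclei count of sample wells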); conditions: exon1htt(103Q)mCFP cell line, aggregate imaging, at 2 µM; inhibition of aggregation: stronger effect = higher value; nuclei count: measured here: cell count, toxicity
# [3] = endothelial E-selectin expression blockers – imaging, HUVEC, immunofluorescence, MLSMR starter and 10KST1 sets, primary screen (AID 487;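 active = visually confirmed hit in the image check and inhibition above 20%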;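 for inhibition: signal is fraction of cell area covered by stained E-selectin grains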;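 for nuclei count: 100% = median nuclei count of all wells on the same plate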); conditions: HUVEC TNFalpha-induced E-selectin immunofluorescence imaging, at 2 µM; inhibition: stronger effect = higher value; nuclei count: measured here: cell number, toxicity
# [4] = Primary imaging screen for DUSP6 inhibitors that restore phospho-Erk in transfected HeLa cells, chemical complementation (AID 609;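 active = compounds giving at least 50% inhibition in the cell-based MKP-3 phosphatase rescue imaging test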;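 for inhibition: phospho-Erk level distribution per well compared with pooled transfected vehicle control wells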); conditions: HeLa MKP-3 transfected, phospho-Erk imaging KS statistic, at 10 µM, cells stimulated with TPA for 15 min
# [5] = molecular target: Dual specificity protein phosphatase 6 (Homo sapiens) (UniProt Q16828); experiment: as above; conditions: HeLa MKP-3 transfected, phospho-Erk imaging KS statistic; at 10 µM; stronger effect = higher value; cells stimulated with TPA for 15 min
# Chain of Dual specificity protein phosphatase 6 (Homo sapiens) (Q16828 whole entry, looked up): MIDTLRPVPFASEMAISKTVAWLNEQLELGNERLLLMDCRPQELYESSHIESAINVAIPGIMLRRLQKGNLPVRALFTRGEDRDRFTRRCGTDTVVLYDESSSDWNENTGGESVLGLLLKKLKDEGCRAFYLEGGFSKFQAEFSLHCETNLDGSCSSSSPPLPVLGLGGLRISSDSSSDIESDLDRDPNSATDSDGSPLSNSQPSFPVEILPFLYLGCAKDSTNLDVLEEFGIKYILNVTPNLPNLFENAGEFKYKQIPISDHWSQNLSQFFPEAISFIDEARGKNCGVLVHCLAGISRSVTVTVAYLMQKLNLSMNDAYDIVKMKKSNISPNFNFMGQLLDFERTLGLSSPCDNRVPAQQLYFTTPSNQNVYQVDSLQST
# [6] = molecular target: Voltage-gated potassium channel subunit beta-2 (Rattus norvegicus) (UniProt P62483); experiment: inhibitors of rat Kvbeta2 reductase activity – biochemical, NADPH fluorescence, primary screen (AID 622;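 active = fluorescence slope higher than the sample average by over 3 SD, cut at about -0.22 in these data, passing the limit was not always enough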;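 note: slope of raw intensity against log time taken from 70 to 1610 s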); conditions: recombinant KvBeta, 4-cyanobenzaldehyde reduction, at 10 µM, stronger effect = higher value
# Chain of Voltage-gated potassium channel subunit beta-2 (Rattus norvegicus) (P62483 whole entry, looked up): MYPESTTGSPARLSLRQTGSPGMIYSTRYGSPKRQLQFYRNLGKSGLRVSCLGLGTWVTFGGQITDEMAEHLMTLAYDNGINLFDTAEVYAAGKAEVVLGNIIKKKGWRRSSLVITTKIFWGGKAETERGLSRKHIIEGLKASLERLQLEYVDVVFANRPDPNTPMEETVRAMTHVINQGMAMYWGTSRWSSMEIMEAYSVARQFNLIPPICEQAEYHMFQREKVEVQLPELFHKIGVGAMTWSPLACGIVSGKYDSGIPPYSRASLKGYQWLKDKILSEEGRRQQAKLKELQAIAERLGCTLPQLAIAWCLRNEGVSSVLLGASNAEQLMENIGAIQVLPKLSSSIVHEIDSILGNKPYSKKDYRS
# [7] = molecular target: Voltage-gated potassium channel subunit beta-2 (Rattus norvegicus) (UniProt P62483); experiment: enhancers of rat Kvbeta2 NADPH turnover – biochemical, NADPH fluorescence, primary screen (AID 623;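 active = NADPH fluorescence slope more negative than the mean of all samples by about 3 SD, 99.7% confidence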;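 note: fluorescence intensity change per second fitted from 20 to 320 s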); conditions: Recombinant KvBeta, NADPH fluorescence decrease slope, 10 min; at 10 µM; stronger effect = lower value
# [8] = molecular target: Alpha-2C adrenergic receptor (Homo sapiens) (UniProt P18825); experiment: compounds altering alpha2C-coupled GIRK flux – cell-based, HEK293 alpha2C/GIRK1/2, thallium flux, primary screen (AID 624;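 active = fluorescence slope after compound addition differing from the mean of all screened samples at 99.7% confidence, in either direction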;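 note: slope of fluorescence ratio to pre-addition baseline per second over 15 to 24 s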); conditions: thallium flux BTC fluorescence, at 10 µM, actives lie on both sides
# Chain of Alpha-2C adrenergic receptor (Homo sapiens) (P18825 whole entry, looked up): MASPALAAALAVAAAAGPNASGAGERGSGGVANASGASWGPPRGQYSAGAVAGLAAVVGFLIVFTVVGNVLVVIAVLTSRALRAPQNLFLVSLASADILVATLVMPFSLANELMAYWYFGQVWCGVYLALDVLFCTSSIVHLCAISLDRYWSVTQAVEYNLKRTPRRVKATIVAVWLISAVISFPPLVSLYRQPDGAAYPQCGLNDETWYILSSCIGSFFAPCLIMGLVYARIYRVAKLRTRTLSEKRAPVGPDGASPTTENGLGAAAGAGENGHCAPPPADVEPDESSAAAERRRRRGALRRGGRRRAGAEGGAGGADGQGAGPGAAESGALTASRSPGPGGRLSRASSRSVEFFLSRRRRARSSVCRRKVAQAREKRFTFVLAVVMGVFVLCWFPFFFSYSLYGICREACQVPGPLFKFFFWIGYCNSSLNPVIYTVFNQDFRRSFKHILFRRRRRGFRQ
# [9] = inhibitors of larval lipid processing in zebrafish, primary screen, whole organism, PED6 fluorescence, gall bladder and intestine (AID 686;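 active = a full or partial loss of lipid-probe fluorescence in the fish gall bladder, intestine or both, judged by eye; inactive = no fluorescence loss, or compound toxic to the fish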;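 note: larvae 5 to 7 days old with five fish per well; signal comes from phospholipase A2 cleavage of quenched PED6 carried via bile; overnight exposure to compound and PED6 before scoring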); conditions: Zebrafish larvae PED6 lipid processing, fluorescence scoring; screened at 20 µM (by protocol)
# [10] = loss of swimming-algae plug formation – whole organism, Chlamydomonas reinhardtii, WT vs cilia-less mutant, absorbance, 96-well, primary screen (AID 463189;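 active = inhibition at or above 50% relative to wild type and mutant plate controls; inactive = inhibition below 50%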;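 note: 0% = wild type cc124 cells in DMSO and 100% = ciliumless bld1 mutant cells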); conditions: Chlamydomonas reinhardtii gravitaxis, OD600 absorbance, 2 days; at 10 µM; stronger effect = higher value
# [11] = blockers of RIG-like receptor reporter activation – cell-based, Sendai virus stimulus, luciferase, 10K MLSCN set, TLR/RLR signaling modifier project, primary screen (AID 602276;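 active = inhibition at or above 50% at 10 µM; inactive = inhibition below 50%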;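 note: firefly luciferase from ISG56 promoter only with Renilla not read in this screen; 0% = Sendai virus plus DMSO and 100% = medium plus DMSO without virus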); conditions: HEK293 RL24 IRF3 luciferase reporter, at 10 µM, stronger effect = higher value
# [12] = TLR3 IRF3 reporter activation blockers – cell-based, poly I:C stimulus, luciferase, 10K MLSCN set, primary screen (AID 602277); conditions: HEK293-TLR3 RL24 IRF3 luciferase reporter, at 10 µM, stronger effect = higher value
# [13] = measured here: cell density z-score
# [14] = measured here: nuclear c-Myc green intensity z-score
# [15] = measured here: nuclear pErk red intensity z-score, stronger effect = higher value
smiles,measurement,setting,value
CC1C/C=C/C=C/C=C/C=C/C(O[C@@H]2O[C@H](C)[C@@H](O)[C@H](N)[C@@H]2O)CC2OC(O)(CC(O)CC3OC3/C=C/C(=O)O1)CC(O)C2C(=O)O (stereo not given in full),cell count,[1],624
same,inhibition,[1],-3.2% (inactive)
same,inhibition of aggregation,[2],0.7% (inactive)
same,nuclei count,[2],111%
same,inhibition,[3],-59.4% (inactive)
same,nuclei count,[3],135%
same,z-score,[4]; [13],-0.528
same,z-score,[4]; [14],-0.94
same,z-score,[4]; [15],-0.621
same,inhibition,[5],11.3% (inactive)
same,fluorescence slope,[6],-0.469 (inactive)
same,NADPH fluorescence slope,[7],-4.6e-05 (inactive)
same,slope,[8],0.00542 (inactive)
same,outcome,[9],inactive
same,inhibition,[10],1.43% (inactive)
same,inhibition,[11],7.33% (inactive)
same,inhibition,[12],28.4% (inactive)
NNC(=O)c1ccncc1,cell count,[1],640
same,inhibition,[1],1.1% (inactive)
same,inhibition of aggregation,[2],-3.3% (inactive)
same,nuclei count,[2],113%
same,inhibition,[3],-58.5% (inactive)
same,nuclei count,[3],126%
same,z-score,[4]; [13],1.92
same,z-score,[4]; [14],0.875
same,z-score,[4]; [15],-1.14
same,inhibition,[5],16.8% (inactive)
same,fluorescence slope,[6],-0.467 (inactive)
same,NADPH fluorescence slope,[7],-6.4e-05 (inactive)
same,slope,[8],0.00499 (inactive)
same,outcome,[9],inactive
same,inhibition,[10],2.05% (inactive)
same,inhibition,[11],13.6% (inactive)
same,inhibition,[12],39.7% (inactive)
CCCCN(CCCC)CCCOC(=O)c1ccc(N)cc1,cell count,[1],680
same,inhibition,[1],-1.8% (inactive)
same,inhibition of aggregation,[2],7.7% (inactive)
same,nuclei count,[2],97.6%
same,inhibition,[3],-60.2% (inactive)
same,nuclei count,[3],130%
same,z-score,[4]; [13],-0.857
same,z-score,[4]; [14],-0.989
same,z-score,[4]; [15],0.993
same,inhibition,[5],-4.44% (inactive)
same,fluorescence slope,[6],-0.511 (inactive)
same,NADPH fluorescence slope,[7],-5.7e-05 (inactive)
same,slope,[8],0.00529 (inactive)
same,outcome,[9],inactive
same,inhibition,[10],12.6% (inactive)
same,inhibition,[11],-12.8% (inactive)
same,inhibition,[12],56.3% (active)
CN(C)CCN(Cc1ccccc1)c1ccccn1,cell count,[1],526
same,inhibition,[1],-10.5% (inactive)
same,inhibition of aggregation,[2],18.7% (inactive)
same,nuclei count,[2],98.3%
same,inhibition,[3],-31.1% (inactive)
same,nuclei count,[3],109%
same,z-score,[4]; [13],-0.393
same,z-score,[4]; [14],0.385
same,z-score,[4]; [15],-0.67
same,inhibition,[5],9.37% (inactive)
same,fluorescence slope,[6],-0.432 (inactive)
same,NADPH fluorescence slope,[7],-8.6e-05 (inactive)
same,slope,[8],0.00588 (inactive)
same,outcome,[9],inactive
same,inhibition,[10],49.5% (inactive)
same,inhibition,[11],11.1% (inactive)
same,inhibition,[12],33.9% (inactive)
COc1ccc(C2/C(=C(/O)c3ccccc3)C(=O)C(=O)N2c2ncccn2)cc1OC (stereo not given),cell count,[1],460
same,inhibition,[1],-0.7% (inactive)
same,inhibition of aggregation,[2],2.3% (inactive)
same,nuclei count,[2],108%
same,inhibition,[3],-7.4% (inactive)
same,nuclei count,[3],151%
same,z-score,[4]; [13],-0.394
same,z-score,[4]; [14],1.14
same,z-score,[4]; [15],-0.858
same,inhibition,[5],11.4% (inactive)
same,fluorescence slope,[6],-0.338 (inactive)
same,NADPH fluorescence slope,[7],-3.2e-05 (inactive)
same,slope,[8],0.00532 (inactive)
same,outcome,[9],inactive
same,inhibition,[10],-1.92% (inactive)
same,inhibition,[11],7.62% (inactive)
same,inhibition,[12],3.83% (inactive)
